Hits are enriched below; roughly 11% of the tested compounds scored in any of these assays.
JMJD2A Tudor: qHTS Assay for Inhibitors of JMJD2A-Tudor Domain; AlphaScreen JMJD2A-Tudor / H3K4me3 peptide binding; Potency, µM (titrated, usually from 114 µM), without a hit: top-dose activity change, negative = inhibition, most hits filed as inhibitors; 390,000 tested, 4.4% active; AID 504339, 2011; also: % is scaled to controls: 0 for no effect and ±100 for the full control effect; nearly all actives have a fitted effect of over 50% in size
HP1b chromo inh: HTS for Inhibitors of HP1-beta Chromodomain Interactions with Methylated Histone Tails. Chromobox protein homolog 1 (Homo sapiens), P83916. AlphaScreen HP1-beta / biotin-H3K9me3 peptide binding. Potency, µM (doses to about 114 µM), inactives show at the highest dose activity change, negative = inhibition, actives largely listed as inhibitors. 390,000 tested, 0.56% active. AID 540317, 2011; also: nearly all actives have a fitted effect of over 70% in size
Target sequence (P83916 whole entry, looked up): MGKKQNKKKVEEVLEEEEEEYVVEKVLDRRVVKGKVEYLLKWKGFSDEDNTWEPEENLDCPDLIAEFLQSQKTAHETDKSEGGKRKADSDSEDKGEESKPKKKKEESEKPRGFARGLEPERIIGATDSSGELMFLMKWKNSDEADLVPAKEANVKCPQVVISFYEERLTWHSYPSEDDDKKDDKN
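AlphaScreen: HP1-beta (50 nM) preformed 30 min with biotin-H3(1-18)K9me3 peptide (50 nM) in PBS pH 7.4, 0.01% Tween-20. Compound added for 30 min at RT, then streptavidin donor/nickel chelate acceptor beads (10 ug/mL) for 30 min.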
L3MBTL1 block: qHTS Assay for the Inhibitors of L3MBTL1; Lethal(3)malignant brain tumor-like protein 1 (Homo sapiens), Q9Y468; Potency, µM (series often up to 57.1 µM), without a hit: at the highest dose activity, negative = inhibition, most hits filed as inhibitors; 230,000 tested, 0.66% active; AID 485360, 2010; AlphaScreen L3MBTL1–H3K9me1 peptide binding; also: % is scaled to controls: 0 for no effect and ±100 for the full control effect; nearly all actives have a fitted effect of over 60% in size
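L3MBTL1 50 nM + b-AHA-H3(1-15)K9me1 75 nM, 30 min RT; compound added, 30 min RT; streptavidin donor/Ni-chelate acceptor beads 10 ug/mL each final, 30 min RT dark; AlphaScreen read.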
BAZ2B inh: qHTS Assay for Inhibitors of BAZ2B; Bromodomain adjacent to zinc finger domain protein 2B (Homo sapiens), Q9UIF8; AlphaScreen BAZ2B-H3K14Ac peptide displacement; Potency, µM (titrated, usually from 114 µM), without a hit: at the highest dose activity change, negative = inhibition, hits mostly inhibitors; 360,000 tested, 4.4% active; AID 504333, 2011; also: % is scaled to controls: 0 for no effect and ±100 for the full control effect; nearly all actives have a fitted effect of over 60% in size
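AlphaScreen displacement of biotin-H3(5-23)K14Ac peptide (50 nM final) from BAZ2B (50 nM final) in PBS pH 7.4, 0.01% Tween-20; complex preformed 30 min RT, then compounds (top 110 uM) 30 min RT, beads 20 min dark.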
G9a block: qHTS Assay for Inhibitors of Histone Lysine Methyltransferase G9a | G9a H3K9 monomethylation, AlphaScreen, 2 h | 350,000 tested, 8.8% active | Potency, µM (highest dose often 102 µM), inactives show top-dose activity, negative = inhibition, usual class: inhibitors; also: % is scaled to controls: 0 for no effect and ±100 for the full control effect; nearly all actives have a fitted effect of over 75% in size
Target sequence (Q96KQ7 913-1193 limits assumed): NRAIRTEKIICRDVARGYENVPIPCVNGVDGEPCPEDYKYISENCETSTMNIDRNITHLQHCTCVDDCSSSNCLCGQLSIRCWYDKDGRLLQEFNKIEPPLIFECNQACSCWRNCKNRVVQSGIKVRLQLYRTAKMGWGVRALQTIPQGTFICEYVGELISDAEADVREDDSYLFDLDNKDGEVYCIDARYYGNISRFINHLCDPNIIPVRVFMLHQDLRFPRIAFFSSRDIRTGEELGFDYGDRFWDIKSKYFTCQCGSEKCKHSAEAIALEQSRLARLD
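Readings reflect AlphaScreen signal from monomethyl-H3K9 antibody detection. HMT at 20 nM; substrate b-H3K9 500 nM; cofactor SAM 20 uM; 2 h RT reaction; compounds tested as titrations in qHTS with 15 min preincubation.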
* marks the source's active call; other numbers are inactive results; [ ] = remark or other dose. Calls follow the shape of the dose curve; as a rule, active = well fitted inhibition curve with a large enough effect; inconclusive = small, poorly fitted or top-dose-only effect; inactive = no such curve, though single readings can be large or run the other way. Potency is read from the fitted curve at half-maximal effect.

`Oc1ccc(N=Nc2ccccc2)cc1` gave JMJD2A Tudor inconclusive, HP1b chromo inh -9.8%, BAZ2B inh inconclusive and G9a block 50.1µM*.
`O=C(NS(=O)(=O)c1ccc(Cl)cc1)c1ccccc1` gave JMJD2A Tudor 15.4%, HP1b chromo inh 31.8%, L3MBTL1 block 31.1%, BAZ2B inh -27.6% and G9a block -19.3%.
`CCCN1CCN(CC(=O)NCC(=O)Nc2cccc(C)c2C)CC1` gave JMJD2A Tudor -15.0%, HP1b chromo inh -8.0%, L3MBTL1 block 9.0%, BAZ2B inh 0.2% and G9a block -1.5%.
Cc1ccc(C(=O)NC(=S)Nn2cnnc2)cc1 was read as JMJD2A Tudor 0.0%, HP1b chromo inh -8.0%, L3MBTL1 block -7.2%, BAZ2B inh -25.3% and G9a block 10µM*.
`COc1ccccc1NC(=O)/C=C\c1ccco1` gave JMJD2A Tudor -31.4%, HP1b chromo inh -1.1%, BAZ2B inh inconclusive and G9a block 39.8µM*.
`CC1=NN(c2ccccc2)C(=O)/C1=C\c1ccc(Br)s1` gave JMJD2A Tudor 10µM*, HP1b chromo inh inconclusive, L3MBTL1 block inconclusive, BAZ2B inh 11.2µM* and G9a block 8.91µM*.
`Cn1c(=O)c(C(=O)CN2CCN(Cc3ccc4c(c3)OCO4)CC2)c(N)n(Cc2ccccc2)c1=O` gave JMJD2A Tudor -15.6%, HP1b chromo inh 21.2%, L3MBTL1 block -4.3%, BAZ2B inh -14.7% and G9a block 3.6%.
For O=C(CSc1nc(-c2ccccc2)nc2cc(=O)[nH]n12)Nc1ccccc1 the results were JMJD2A Tudor 56.2µM*, HP1b chromo inh 20.3%, BAZ2B inh -0.6% and G9a block 34.1%[59 µM].
`COc1ccc(OC)c(CNC(=O)c2cnc3c(C)cccn3c2=O)c1` gave JMJD2A Tudor 2.7%, HP1b chromo inh 27.0%, BAZ2B inh 4.2% and G9a block 4.9%[59 µM].
For O=C(NCc1cccnc1)c1ccc(-c2cccc(Cl)c2Cl)o1 the results were JMJD2A Tudor -17.8%, HP1b chromo inh 3.2%, L3MBTL1 block -15.7% and BAZ2B inh 70.8µM*.
Cc1nnc(-c2ccc(N3CCCCCC3)c([N+](=O)[O-])c2)o1 was read as JMJD2A Tudor inconclusive, HP1b chromo inh -12.0%, L3MBTL1 block -0.1%, BAZ2B inh inconclusive and G9a block 44.7µM*.
`CNC(=S)N(C1=NCC(c2ccc([N+](=O)[O-])cc2)S1)c1ccccc1` (centres undefined) gave JMJD2A Tudor inconclusive, HP1b chromo inh inconclusive, BAZ2B inh inconclusive and G9a block 35.5µM*.
For Cc1cc(Cl)c2oc(C(=O)NCCN3CCOC3=O)c(C)c2c1 the results were JMJD2A Tudor -9.7%, HP1b chromo inh 31.3%, BAZ2B inh -15.4% and G9a block -4.4%.
For CCCN(CCC)S(=O)(=O)c1ccc(N2CCCCS2(=O)=O)cc1 the results were JMJD2A Tudor -7.3%, HP1b chromo inh 21.5%, BAZ2B inh -2.9% and G9a block -2.0%[59 µM].
`CCOC(=O)C1CCCN(C2=C(NS(=O)(=O)c3ccc(Br)cc3)C(=O)c3ccccc3C2=O)C1` (centres undefined) gave JMJD2A Tudor 10µM*, HP1b chromo inh 10µM* and BAZ2B inh 8.91µM*.
For Cc1ccc(C(=O)Nc2nc(-c3ccco3)c(-c3ccco3)s2)o1 the results were JMJD2A Tudor inconclusive, HP1b chromo inh 50.1µM*, L3MBTL1 block inconclusive, BAZ2B inh 20µM* and G9a block 14.1µM*.
Screening CC(C)[C@H](/C=C/C[Si](C)(C)C)[C@H](C)C(O)/C=C/CCCOC(=O)C(C)(C)C (some centres undefined) returned JMJD2A Tudor -4.1% and HP1b chromo inh 36.8%.
`Cc1c(CC(=O)NCC(C)C)c(=O)oc2cc3c(cc12)CCC(C)(C)O3` gave JMJD2A Tudor -13.7%, HP1b chromo inh 29.8%, BAZ2B inh 4.6% and G9a block 31.5%.
